Measured values from PubChem BioAssay.

Experiment: optical density shifts of acrAB sulA E. coli – strain DRC41, OD650, 48 h, E. coli filamentation inducer project, primary screen (AID 1152);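 also: E. coli MC1000 strain DRC41 lacking acrAB efflux pump and sulA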
Conditions: higher = more signal, called active from +8 up or from −8 down

z-score, inactive:
C=CCN1C(=O)[C@]2(O[C@H](CCO)[C@@H]([Si](C)(C)c3ccc(OC)cc3)[C@@H]2C)c2cc(N3C(=O)c4cccc5cccc3c45)ccc21 0.568
C[N+](C)(C)CCCCNC(=O)[C@H]1C[C@H]2C(=O)N[C@@H](Cc3ccccc3)C(=O)N2[C@H]1c1ccc(O)cc1 0.274
COC(=O)[C@@]1(Cc2ccc(F)cc2)[C@H]2c3cc(C(=O)N4CCCC4)n(Cc4cc(C)n(C)n4)c3C[C@H]2CN1C(=O)c1ccccc1 -0.859
Cc1ccc(S[C@]2(C(=O)NCC(F)(F)F)CC(=O)N(C(C)C)[C@@H]2c2ccc(CO)cc2I)cc1 0.302
CO[C@H]1O[C@H](CO)[C@@H](OC(=O)Nc2ccc(Br)cc2)[C@H](OC(=O)c2cc3ccccc3[nH]2)[C@H]1OC(=O)c1cc2ccccc2[nH]1 1.99
COc1ccc(CCNC(=O)[C@@]2(Sc3ccc(C)cc3)CC(=O)N(C3CCCCC3)[C@@H]2c2ccc(CO)cc2I)cc1 -0.0948
CC(C)c1ccc(NN2C(C(O)c3cc(C(F)(F)F)cc(C(F)(F)F)c3)C=CC3C(=O)N(c4ccccc4)C(=O)C32)cc1 (stereo not given) -2.06
COc1ccc([C@H]2OC[C@@H]3CC4(CC=CC4)C(=O)N32)cc1 -0.56
CN1C(=O)C2C=CC(C(O)C3CC=CCC3)N(NC(=O)OC(C)(C)C)C2C1=O (stereo not given) -1.49
N#Cc1ccc(NN2C(C(O)c3c(F)cccc3Cl)C=CC3C(=O)N(c4ccccc4)C(=O)C32)cc1 (stereo not given) -0.857
